Compounds with a hit are over-represented: about 18% of the library has one in this group of screens.
LDHA block – inhibitors of human lactate dehydrogenase A | P00338 | purified LDHA, NADH/diaphorase-resazurin fluorescence; hits give low values | activity change, % (values are at about 110 or 230 µM) | 0.15% of 480,000 active | AID 1347041; in the data active means activity change below about -30%; inconclusive means mostly about -25% to -30%;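 further: plate controls were DMSO wells for no effect and wells without enzyme for full effect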
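Human LDH5 at 2 nM final in Tris HCl pH 7.4 with 0.06 mM NADH and 0.2 mM pyruvate, reacted 5 minutes at room temperature. Remaining NADH coupled via diaphorase/resazurin; resorufin fluorescence read at 0 and 20 minutes, normalized to enzyme-free and DMSO wells.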
RORgamma inh – ROR gamma (mouse) transcription inhibition | P51450 | Drosophila S2 Gal4-RORgamma UAS-luciferase reporter, 20 h | Potency, µM (doses to about 53.6 µM), without a hit: at the highest dose activity change, negative = inhibition, most hits filed as inhibitors | 5.4% of 310,000 active | AID 2551; further: potency means the concentration at half of the fitted maximal effect; nearly all actives have a fitted effect of over 60% in size
Target sequence (P51450 whole entry, looked up, the tested form may be a part): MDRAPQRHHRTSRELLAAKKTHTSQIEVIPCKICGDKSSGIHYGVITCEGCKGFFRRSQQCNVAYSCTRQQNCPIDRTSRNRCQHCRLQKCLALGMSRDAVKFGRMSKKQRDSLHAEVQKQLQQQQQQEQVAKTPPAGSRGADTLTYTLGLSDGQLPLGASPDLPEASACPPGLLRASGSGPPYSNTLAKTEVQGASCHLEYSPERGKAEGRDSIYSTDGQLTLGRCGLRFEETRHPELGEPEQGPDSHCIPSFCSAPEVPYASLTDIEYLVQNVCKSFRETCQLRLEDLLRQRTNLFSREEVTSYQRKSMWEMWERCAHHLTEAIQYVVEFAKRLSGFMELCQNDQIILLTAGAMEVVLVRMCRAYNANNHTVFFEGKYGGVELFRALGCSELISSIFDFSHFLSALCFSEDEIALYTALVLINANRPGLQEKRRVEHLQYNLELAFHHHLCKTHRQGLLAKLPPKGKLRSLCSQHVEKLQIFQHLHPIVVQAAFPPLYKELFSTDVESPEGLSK
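Stably transfected Drosophila Schneider cells are the test system, with ROR gamma fused to Gal4 and luciferase under UAS control; luminescence is read after 20 hr of 700 uM copper sulfate induction at ambient temperature.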
IL-1B inflam inh – inflammasome signaling inhibition, IL-1 beta readout; activity change, % at 57.5 µM; THP-1 LPS/ATP IL-1B secretion, AlphaLISA, 16 h; hits give low values; AID 743279; 4.7% of 360,000 active; in the data active means activity change below about -50%; inconclusive means mostly about -30% to -49%
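THP-1 cells pretreated 1 hr with compounds (up to 57.5 uM final), then stimulated with LPS (250 ng/mL final) plus ATP (1.25 mM final); secreted IL-1B measured by AlphaLISA after 16 hr, decreased signal indicating inhibition.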
VP16 counter – counter-screen for ROR gamma inhibitors: Gal4-VP16 reporter | Potency, µM (highest dose often 53.6 µM), for inactives: top-dose activity, negative = inhibition, usual class: inhibitors | Drosophila S2 Gal4-VP16 UAS-luciferase, luminescence, 20 h | 3.5% of 310,000 active;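 further: Gal4-VP16 expression switched on by copper sulfate through the metallothionein promoter; potency means the concentration at half of the fitted maximal effect; nearly all actives have a fitted effect of over 50% in size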
TDP1 cell CPT – DT40-hTDP1 cell growth loss with CPT; chicken DT40 Tdp1-/-;hTDP1 cells + 20 nM CPT, ATP luminescence, 48 h; Potency, µM (top dose mostly 46.2 µM), for the others: at the top dose activity change, negative = growth inhibition, usual class: inhibitors; 12% of 420,000 active; further: potency means the concentration at half of the fitted maximal effect; nearly all actives have a fitted effect of over 55% in size
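Chicken DT40 Tdp1-/- cells stably complemented with human TDP1 were seeded at 400 cells/well in medium containing 20 nM camptothecin, exposed to pin-transferred compounds, and grown at 37 °C for at least 48 hr. Viability was read as ATP luminescence.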
TDP1 cell noCPT – qHTS for Inhibitors of human tyrosyl-DNA phosphodiesterase 1 (TDP1): qHTS in cells in absence of CPT | DT40 Tdp1-/- hTDP1 cells, no CPT, ATP luminescence, 48 h | AID 686978, 2013 | Potency, µM (doses to about 46.2 µM), for inactives: at the highest dose activity change, negative = growth inhibition, most hits filed as inhibitors | 15% of 420,000 active; further: potency means the concentration at half of the fitted maximal effect; nearly all actives have a fitted effect of over 55% in size
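Seeded 400 DT40-hTDP1 cells/well (vehicle DMSO, no 20 nM CPT); pinned compounds; ≥48 hr at 37 °C; CellTiter-Glo luminescence as viability measure.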
* marks the source's active call; other numbers are inactive results; ? = inconclusive; / = no result shown. Unless noted, the call rests on the fitted dose curve; in most records, active means well fitted curve in the direction sought with a large enough effect; inconclusive means small, poorly fitted or top-dose-only effect, or another doubt; inactive means no such curve, though single readings can be large; an effect the other way counts as inactive or inconclusive. Unless noted, on the % scale 0 is the no-effect control and ±100 the full control effect.

SMILES	LDHA block	RORgamma inh	IL-1B inflam inh	VP16 counter	TDP1 cell CPT	TDP1 cell noCPT
O=C(NCC(=O)N1CCCC(C(F)(F)F)C1)c1ccc(Oc2ccccc2)cc1 (configuration not stated)	-2	8.9µM*	3	13µM*	-26%	-20%
CCNC(=O)NC(=O)CSc1nc(C2CC2)nc2ccccc12	10	/	/	/	/	/
Cc1ccc2cc(CCNS(=O)(=O)c3ccc(Cl)cc3)c(=O)[nH]c2c1C	-10	44%	-79*	-15%	21µM*	23µM*
CN(CCOc1ccccc1F)c1nc(-c2cccnc2)nc2ccccc12	-1	/	/	/	/	/
Cc1ccc(Cn2c(Sc3ccccc3)nc3c2c(=O)[nH]c(=O)n3C)cc1	6	/	/	/	/	/
Cc1cc(=O)[nH]c(NN=C2C3CC4CC(C3)CC2C4)n1	0	-18%	30	2%	-4%	17%
COc1ccccc1CN(Cc1nc2ccccc2c(=O)[nH]1)S(=O)(=O)c1ccc2ccccc2c1	5	?	-26	0%	3.7µM*	5.6µM*
O=C(CSc1nc2ccccc2c(=O)n1-c1ncn[nH]1)Nc1ccccc1	-9	/	/	/	/	/
Cc1ccccc1-c1nnn(Cc2cc(Cl)c3c(c2)OCCCO3)n1	2	/	/	/	/	/
CCOC(=O)c1[nH]c(C)c(CCC(=O)N2CCN(c3cc(Cl)ccc3C)CC2)c1C	-9	/	/	/	?	23µM*
Cc1ccc(-n2nc(CN3CCOCC3)c(-c3ccccc3)c2N)cc1Cl	-1	-3%	-2	0%	29µM*	21µM*
Cc1ccc(-c2csc(NC(=O)COc3ccc(N(C)S(=O)(=O)c4ccc(C)cc4)cc3)n2)cc1	0	16%	-8	-14%	15µM*	18µM*
Cc1cccc(C)c1NC(=O)CN(C)C(=O)c1cccc(S(=O)(=O)N2CCN(c3ccc(F)cc3)CC2)c1	-1	/	-19	/	12µM*	7.3µM*
O=[N+]([O-])c1c(Nc2ccccc2O)cc(Cl)c2nonc12	1	3.5µM*	-102*	2.8µM*	4.6µM*	3.7µM*
O=c1c2ccccc2oc2nc(-c3ccco3)n(Cc3ccccc3)c(=O)c12	-6	-13%	11	8%	?	21µM*
CCn1c(=O)c2cc(C(=O)NCCCN(C)Cc3ccccc3)sc2c2ccccc21	1	/	/	/	?	?
O=C(NC(=S)NC1CCC(O)CC1)c1ccco1 (configuration not stated)	-8	/	2	/	7%	8%
N#Cc1ncn(Cc2coc(-c3ccccc3)n2)n1	-5	/	/	/	/	/
Cn1c(C(=O)NCc2ccc(F)cc2)cc2cc(S(=O)(=O)N3CCCCC3)ccc21	3	/	/	/	23µM*	12µM*
O=C(CNC(=O)c1[nH]cnc1C(=O)N[C@@H](Cc1ccccc1)C(=O)OCc1ccccc1)OCc1ccccc1	1	?	-8	?	?	?
C=CCNCC(=O)N1N=C(c2ccc3ccccc3c2)CC1c1ccc(OC)cc1 (configuration not stated)	-11	-1%	0	-5%	8.2µM*	13µM*
Cc1ccc(OCC(=O)N/N=C\c2cn(Cc3ccccc3)c3ccccc23)cc1C	-2	11µM*	27	?	?	?
Cc1nnsc1C(=O)N(Cc1ccccc1)C(C)C	-3	-17%	-8	-2%	2%	1%
COc1ccccc1/C=C1\SC(=S)N(CCC(=O)NNC(=O)c2ccccc2O)C1=O	-2	?	18	1%	?	?
CC(=O)c1cccc(NC(=O)N2CCCc3ccccc32)c1	17	?	14	19%	1%	-9%
SMILES	LDHA block	RORgamma inh	IL-1B inflam inh	VP16 counter	TDP1 cell CPT	TDP1 cell noCPT
CCC(C)NC(=O)Cc1c(C)nc2ccccc2c1C (configuration not stated)	1	/	/	/	/	/
S=C1NC[C@H](CC2CCCCC2)N1CC1CCCCC1	-3	0.89µM*	0	5µM*	21µM*	23µM*
COc1cc(OC)c(OC)cc1CN1CCCC(C(=O)N2CCCCC2)C1 (configuration not stated)	-16	2%	-14	-4%	-8%	-11%
CC(Sc1ccc2c(c1)CCC2)C(=O)NC1CC1 (configuration not stated)	9	/	/	/	/	/
CCOc1ccc(S(=O)(=O)NCCc2sc(-c3cccc(F)c3)nc2C)cc1	14	/	/	/	/	/
COC(=O)[C@@]1(Cc2ccc(F)cc2)[C@H]2c3cc(C(=O)N(C)C)n(CCO)c3C[C@H]2CN1C(=O)c1ccccc1	-3	-1%	-1	18%	-8%	-25%
Cc1ccccc1NC(=O)c1cc2sccc2n1Cc1ccc(F)cc1	0	/	/	/	?	26µM*
COc1cc2c(cc1OC)-c1cc(NC3CCCC3)nc(=O)n1CC2	-3	?	1	2%	-28%	?
COC(=O)c1ccc(CSc2nnc(CNC(=O)COc3ccc(Cl)cc3)o2)o1	2	14%	-11	11%	16µM*	?
O=C(CC(O)c1ccncc1)c1ccccc1O (configuration not stated)	-1	/	-63*	/	?	?
O=C(Nc1cccc(Cl)c1)c1ccc(F)c(S(=O)(=O)N2CCN(c3ccccn3)CC2)c1	-5	?	-4	-3%	23µM*	18µM*
O=C(Nc1oc2ccc(Cl)cc2c(=O)c1-c1ccccc1)c1ccco1	-1	/	/	/	/	/
Cc1ccc(C(=O)Nc2nc3nc(C)cc(=O)n3[nH]2)cc1	-70*	/	/	/	1%	-3%
CCOC(=O)c1ccc(S(=O)(=O)N2CCN(CC(=O)NC(=O)NC3CCCCC3)CC2)cc1	4	?	-52*	-5%	-20%	5%
COC(=O)c1ccc(/C=C/c2ccc3cccc(OC)c3n2)cc1	-8	-44%	-4	0%	?	?
O=C1COc2ccc(C(=O)CCl)cc2N1	-1	?	-90*	?	5.8µM*	1.6µM*
CCc1cccc2c(C(=O)C(=O)NCc3cccc(OC)c3)c[nH]c12	-1	/	/	/	/	/
CCOc1ccc(NCc2cccn2-c2nnc(N3CCC(C(=O)NCCc4ccc(OC)c(OC)c4)CC3)s2)cc1	4	/	/	/	?	10µM*
CCN1CCN(C(=O)COCc2cc(-c3ccc4c(c3)OCO4)on2)CC1	-9	19%	-6	9%	-17%	1%
Cc1cc(C)cc(NC(=O)CSc2ncc(CO)n2CC(=O)NC(C)C)c1	2	/	/	/	/	/
COc1ccc(OCC(=O)Nc2cccc(-c3nc4ccccc4[nH]3)c2)cc1	3	7%	?	4%	15µM*	?

Source: PubChem (National Center for Advancing Translational Sciences (NCATS))
